The supplement of paper PMC3558484

tested on: H1 OCT4-GFP hESC; test: survival Z score in repeat assay, Calcein AM perimeter-filtered objects (vs plate mean) (Z score (SD)); higher = more surviving cells, active = 3 or more; settings: 10 µM, 2 days, cells per well: 1500, rescreen
Experimental: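 Top perimeter-filtered hits were cherry-picked and rescreened in the same Calcein AM assay (H1 OCT4-GFP hESCs, 1500 cells/well, 10 µM, 2 days, objects with perimeter ≥100 µm). Results are per-plate Z scores; a hit is Z ≥3.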

Structure (SMILES) | survival Z score in repeat assay
CC(N/C(=N\C#N)Nc1ccncc1)C(C)(C)C (configuration not stated) [Pinacidil] | 0.345 (inactive)
O=S(=O)(c1cccc2cnccc12)N1CCCNCC1 | 4.63 (active)
